High-throughput results deposited in PubChem by Broad Institute.
The entries come from a sample that favours hits as a whole.
T cruzi growth-1 – blocks T. cruzi growth in NIH3T3 culture | T. cruzi beta-gal in NIH3T3, GalScreen luminescence, 90 h | 77,000 tested, 5.9% active | inhibition, % at 8.34 µM;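 active means mean inhibition above about 93%, with at least 55% of replicates each passing it, limit read from the data, passing the limit was not always enough; inconclusive means only one of those two conditions holds; inactive means neither condition holds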
C diff growth – inhibitors of Clostridium difficile growth. Clostridium difficile clinical isolate growth, OD600, 24 h; active compounds read low. growth activity, negative = inhibition, % at 16 µg/mL (by protocol). 86,000 tested, 0.25% active. AID 1259249;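 active means mean growth activity at or below -80% and every replicate also at or below -80%; inconclusive means mean at or below -80% but some replicate above -80%; inactive means mean growth activity above -80%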;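 further: 0% = DMSO wells and -100% = levofloxacin 16 µg/mL wells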
T cruzi growth-2 – inhibitors of T. cruzi proliferation | shares compounds with T cruzi growth-1 | T. cruzi beta-gal in NIH3T3, GalScreen luminescence, 90 h | inhibition, % at 8.35 µM | 5,600 tested, 72% active | AID 651739;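 active means mean replicate inhibition above about 95% and at least 55% of replicates individually reaching it, limit read from the data; inconclusive means only one of the two criteria is met; inactive means neither criterion is met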
T cruzi growth-3 – Trypanosoma cruzi proliferation inhibition; shares compounds with T cruzi growth-1; T. cruzi beta-gal in NIH3T3, GalScreen luminescence, 90 h; inhibition, % at 2.09 µM; 5,600 tested, 21% active;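 active means mean inhibition above about 95%, with at least 55% of replicates also reaching it, limit read from the data; inconclusive means meets just one of the two conditions; inactive means meets neither condition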;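 further: plate controls were neutral control median for no effect and positive control median for full effect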
NIH3T3 tox – kills mouse NIH/3T3 fibroblasts; cytotoxicity (signal decrease), % at 8.35 µM; shares compounds with T cruzi growth-1; 5,600 tested, 14% active; NIH/3T3 viability, CellTiter-Glo ATP luminescence, 90 h;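 active means mean signal decrease across replicates above about 35% based on untreated-well scatter, with enough replicates individually passing, limit read from the data; inconclusive means no rule stated though some were filed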;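 further: 0% = median of neutral control wells and 100% = median of positive control wells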
3T3 cytotox 2 – cytotoxicity in mouse NIH/3T3 fibroblasts. shares compounds with T cruzi growth-1. NIH/3T3 viability, CellTiter-Glo ATP luminescence, 90 h. inhibition, % at 24.9 µM. 5,600 tested, 56% active;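 active means mean loss of cell viability signal at or above a set limit, and enough replicates individually reaching it; inconclusive means meets only the mean limit or only the replicate share; inactive means meets neither condition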;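 further: 0% = median of neutral control wells and 100% = median of positive control wells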
Numbers without * were called inactive; ? = inconclusive; . = not tested or not shown.

SMILES	T cruzi growth-1	C diff growth	T cruzi growth-2	T cruzi growth-3	NIH3T3 tox	3T3 cytotox 2
COCC#Cc1ccc2c(c1)O[C@@H](CN(C)S(=O)(=O)c1cccc(F)c1)[C@H](C)CN([C@H](C)CO)S2(=O)=O	29	-1	.	.	.	.
O=S(=O)(N[C@@H]1CC[C@@H](CCn2cc(-c3cccc(F)c3)nn2)O[C@H]1CO)c1ccc(Cl)cc1	54	.	.	.	.	.
OC[C@@H]1Nc2ccc(C#Cc3ccc(F)cc3)cc2[C@H]2[C@@H]1CCN2Cc1ccc2c(c1)OCO2	142*	-3	109*	108*	41*	104*
COc1ccc(-c2cnc3c(c2)C(=O)N([C@H](C)CO)C[C@@H](C)[C@@H](CN(C)C(=O)CN(C)C)O3)cc1	51	-2	.	.	.	.
C[C@@H]1CCCCO[C@@H](CN(C)Cc2ccc(C(F)(F)F)cc2)[C@@H](C)CN([C@@H](C)CO)C(=O)c2cc(NC(=O)Nc3ccc(C(F)(F)F)cc3)ccc2O1	87	7	.	.	.	.
C[C@H](CO)N1C[C@H](C)[C@H](CN(C)S(=O)(=O)c2cccs2)OCCCC[C@H](C)Oc2ccc(NC(=O)NC3CCCCC3)cc2C1=O	101*	-12	88	24	22	-6
COc1ccc(S(=O)(=O)N[C@H]2CC[C@H](CCn3cc(-c4cccc(F)c4)nn3)O[C@H]2CO)cc1	-21	-5	.	.	.	.
CCc1cnc(N2[C@H](C#N)[C@@H](c3ccc(C#CCC4CCCC4)cc3)[C@@H]2CO)s1	?	.	96*	106*	-15	104*
C[C@H]1CN([C@@H](C)CO)C(=O)c2cccc(NC(=O)c3ccc(-c4nccs4)cc3)c2O[C@H]1CN(C)Cc1ccc(Oc2ccccc2)cc1	1	.	.	.	.	.
C[C@H](CO)N1C[C@H](C)[C@@H](CN(C)Cc2ccncc2)OCc2ccccc2-c2ccccc2C1=O	?	0	69	13	-3	-8
COc1ccc(NC(=O)N2CCCCN3[C@H](CO)[C@H](c4ccc(-c5ccccc5C)cc4)[C@@H]3C2)cc1	66	-5	.	.	.	.
COc1ccc(S(=O)(=O)N(C)C[C@H]2Oc3ccc(NS(=O)(=O)c4ccccc4)cc3CC(=O)N([C@@H](C)CO)C[C@H]2C)cc1	37	9	.	.	.	.
COc1ccc(NC(=O)Nc2ccc3c(c2)C(=O)N([C@H](C)CO)C[C@H](C)[C@@H](CN(C)Cc2ccc(Cl)c(Cl)c2)OCCCC[C@@H](C)O3)cc1	122*	0	113*	100*	2	9
C[C@@H]1CCCCO[C@H](CN(C)C(=O)NC2CCCCC2)[C@H](C)CN([C@@H](C)CO)C(=O)c2cc(NC(=O)Nc3ccc(C(F)(F)F)cc3)ccc2O1	85	-1	.	.	.	.
COCC#Cc1ccc2c(c1)O[C@H](CN(C)Cc1ccncc1)[C@H](C)CN([C@@H](C)CO)S2(=O)=O	49	-5	.	.	.	.
CC(C)NC[C@@H]1[C@@H](c2ccc(C3=CCCCC3)cc2)[C@H](CO)N1C(=O)NC(C)C	?	21	101*	79	-2	105*
CC(C)NC(=O)Nc1ccc2c(c1)CC(=O)N([C@H](C)CO)C[C@H](C)[C@@H](CN(C)CC1CCCCC1)O2	-32	-1	.	.	.	.
N#C[C@H]1[C@H](c2ccc(C3=CCCCC3)cc2)[C@@H](CO)N1C(=O)c1ccccn1	52	3	.	.	.	.
COc1ccc(CN(C)C[C@H]2OCCCC[C@@H](C)Oc3ccc(NC(=O)NC4CCCCC4)cc3C(=O)N([C@H](C)CO)C[C@@H]2C)cc1	9	-9	.	.	.	.
CC(C)NC(=O)N(C)C[C@@H]1Oc2cc(C#Cc3ccccn3)ccc2S(=O)(=O)N([C@@H](C)CO)C[C@@H]1C	?	5	30	16	-17	-4
O=C(Cc1ccncc1)N1CC[C@@H]2[C@@H](CO)Nc3ccc(-c4cccc(F)c4)cc3[C@@H]21	.	1	.	.	.	.
CN(C)CC(=O)Nc1ccc2c(c1)[C@H]1C[C@@H](CC(=O)NCc3ccc(-c4ccccc4)cc3)O[C@@H](CO)[C@H]1O2	60	4	.	.	.	.
C[C@@H]1CN([C@@H](C)CO)C(=O)c2cc(NC(=O)Nc3ccc(C(F)(F)F)cc3)ccc2O[C@@H](C)CCCCO[C@H]1CN(C)S(=O)(=O)c1ccc(Cl)cc1	103*	5	110*	109*	-15	15
COc1ccc(-c2ccc3c(c2)[C@H]2[C@H](CCN2C(=O)c2cnccn2)[C@H](CO)N3)cc1	108*	-2	105*	112*	-4	-19
CO[C@H](CN(C)S(=O)(=O)c1ccc(F)cc1)[C@H](C)CN([C@@H](C)CO)S(=O)(=O)c1cccc(Cl)c1	91	.	.	.	.	.
SMILES	T cruzi growth-1	C diff growth	T cruzi growth-2	T cruzi growth-3	NIH3T3 tox	3T3 cytotox 2
C[C@@H]1CCCCO[C@H](CN(C)Cc2ccncc2)[C@H](C)CN([C@@H](C)CO)C(=O)c2cc(NC(=O)c3ccncc3)ccc2O1	-13	-6	.	.	.	.
Cc1noc(C)c1NC(=O)Nc1ccc2c(c1)C(=O)N([C@H](C)CO)C[C@@H](C)[C@H](CN(C)Cc1ccc(C(F)(F)F)cc1)OCCCC[C@H](C)O2	?	11	114*	30	-8	69*
C[C@H](CO)N1C[C@H](C)[C@H](CN(C)S(=O)(=O)c2ccc(C#N)cc2)Oc2ncc(C#Cc3ccc(F)cc3)cc2C1=O	89	0	.	.	.	.
C[C@H]1CN([C@@H](C)CO)C(=O)c2cc(/C=C/c3ccccc3)cnc2O[C@H]1CN(C)C(=O)c1cccnc1	27	1	.	.	.	.
COc1ccc(NC(=O)N2CCCCN3[C@@H](CO)[C@H](c4ccc(C#CCC(C)C)cc4)[C@@H]3C2)cc1	114*	-5	98*	106*	118*	103*
C[C@H](CO)N1C[C@H](C)[C@H](CN(C)S(=O)(=O)c2cccs2)Oc2ncc(C#Cc3ccc(C(F)(F)F)cc3)cc2C1=O	9	.	.	.	.	.
CCC(=O)N1[C@H](CO)[C@@H](c2ccc(-c3cccnc3)cc2)[C@@H]1CN(C)C(C)=O	-5	1	.	.	.	.
COc1cccc(-c2ccc([C@@H]3[C@@H](CO)N4CCCCN(C(=O)NC(C)C)C[C@@H]34)cc2)c1	100*	-2	102*	24	-9	?
Cc1noc(C)c1S(=O)(=O)N(C)C[C@@H]1OCCCC[C@H](C)Oc2ccc(NC(=O)Nc3cccc4ccccc34)cc2C(=O)N([C@H](C)CO)C[C@@H]1C	109*	-3	98*	-37	74*	77*
C[C@@H]1CN([C@H](C)CO)C(=O)Cc2cc(NC(=O)Nc3cccc4ccccc34)ccc2O[C@H]1CN(C)Cc1ccccc1	49	1	.	.	.	.
C[C@@H]1CCCCO[C@H](CN(C)C(=O)Nc2ccc(C(F)(F)F)cc2)[C@@H](C)CN([C@H](C)CO)C(=O)c2cc(NS(=O)(=O)c3ccccc3)ccc2O1	82	-5	.	.	.	.
COCC(=O)N(C)C[C@@H]1Oc2ncc(-c3ccc(F)cc3)cc2C(=O)N([C@@H](C)CO)C[C@@H]1C	6	0	.	.	.	.
O=C(N[C@@H]1CC[C@H](CCNS(=O)(=O)c2ccc(F)cc2)O[C@@H]1CO)c1cccc(F)c1	.	-2	.	.	.	.
C[C@H](CO)N1C[C@H](C)[C@H](CN(C)C(=O)Nc2ccc(F)cc2)Oc2ncc(C#Cc3cccc(F)c3)cc2C1=O	?	59	90	68	75*	105*
C[C@@H]1CCCCO[C@@H](CN(C)CC2CCCCC2)[C@H](C)CN([C@@H](C)CO)C(=O)c2cc(NC(=O)Nc3ccc(C(F)(F)F)cc3)ccc2O1	?	-61	85	108*	117*	104*
